# This excerpt belongs to a sample that is enriched for hits.
# Pf Dd2 growth – qHTS Primary assay for Inhibitors of Plasmodium falciparum Dd2 growth in vitro; P. falciparum Dd2 growth, SYBR Green, 72 h; Potency, µM (highest dose often 28.9 µM), without a hit: at the highest dose activity, negative = inhibition, actives largely listed as inhibitors; 120,000 compounds, 4.3% hits; active = well fitted inhibition curve with a large enough effect;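 note: plate controls were DMSO vehicle for no effect and reference drug for full effect; nearly all actives have a fitted effect of over 65% in size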
#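 Infected erythrocytes (Dd2, 0.3% parasitemia, 2.5% hematocrit final) are added to compound in RPMI-1640/Albumax II medium, grown 72 h at 37C in low oxygen, then lysed with saponin/Triton-X containing SYBR Green and read by fluorescence.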
# * marks the source's active call; other numbers are inactive results; i = inactive; [ ] = dose if it differs, or a comment. Potency is the fitted concentration of half-maximal effect.
SMILES,Pf Dd2 growth
C[S+](=O)([O-])CCn1ncc2cc(OCc3cccc(-c4ccccc4O)c3)ccc21,7.94µM*
Cc1ccc(Cl)cc1NC(=O)N(C)CC1CCOC1 (stereo unspecified),i[5.79 µM]
COc1cc2c(cc1OC)C(COc1ccccc1OC)N(C(=O)COc1ccc(Cl)cc1)CC2 (stereo unspecified),8.91µM*
c1cncc(-c2n[nH]c(CC3CCNC3)n2)c1 (stereo unspecified),i
CCn1cc(S(=O)(=O)N2CCCCCCN(C)C(=O)[C@@H]3CCC[C@@H]32)cn1,-17.0%
CC(C)CNC(=O)c1cc(C2CC2)nc2onc(C3CCCNC3)c12 (stereo unspecified),-23.4%
CN(Cc1cccnc1)C(=O)c1cn(Cc2ccccc2C(F)(F)F)nn1,-5.3%
CN1CCN(C(=O)Cc2c[nH]c3ncc(-c4ccc5c(c4)OCO5)cc23)CC1,-20.8%[44.1 µM]
O=C(NCC(F)(F)F)c1cc(C2CC2)nc2onc(C3CCCNC3)c12 (stereo unspecified),2.4%
C[S+](=O)([O-])N1Cc2ccccc2CC2(CCCN2Cc2ccncc2)C1 (stereo unspecified),6.3%
Cc1sc2c(c1C)c(=O)n(CCc1ccccc1)c(=O)n2Cc1ccccc1Cl,53.9%
CO[C@@]1(C)C[C@@H](O)C12CCN(C(=O)CCCc1ccc(F)cc1)CC2,-6.1%
COc1ccc(C(=O)N2CCC(C(NC(=O)c3ccccc3C)C(=O)NCC(C)C)CC2)cc1 (stereo unspecified),i
O=C(Cc1c[nH]c2ncc(-c3cccnc3)cc12)NCc1cccc(F)c1,6.31µM*
COc1cccc(C2C(C(=O)Nc3ccccc3)=C(C)Nc3nc(-c4ccccc4)nn32)c1 (stereo unspecified),-27.6%
Cc1cccc(NS(=O)(=O)c2ccc3[nH]c(=O)ccc3c2)c1C,8.91µM*
Cc1ccc(Cl)cc1NC(=O)c1ccc2snnc2c1,21.1%
O=C(NCC(F)(F)F)c1cc(C2CC2)nc2c1c(C1CCCN1)nn2-c1ccccc1 (stereo unspecified),8.91µM*
C[S+](=O)([O-])CCn1ncc2cc(OCc3cccc(-c4cncnc4)c3)ccc21,i
CCCN1CCC2(CC1)Cc1ccccc1CN(C(=O)C(C)C)C2,-16.3%
Cc1cc(NC(=O)c2cc(Cl)ccc2Cl)ccc1-c1cc2ccccc2oc1=O,11.2µM*
CCN(CC)C(=O)c1sc2c(c1C)c(=O)n(CCc1ccccc1)c(=O)n2Cc1cccc(Cl)c1,-17.8%
CCSc1ncc(-c2c(-c3ccccc3)ncn2CC[C@@H](C)CO)cn1,-25.8%
CC(C)C(=O)N1Cc2ccccc2CC2(CCCCN2Cc2ccncc2)C1 (stereo unspecified),8.91µM*
Cc1cc(CN2CCC3(C2)C(=O)Nc2ccccc23)no1 (stereo unspecified),4.0%[44.1 µM]
SMILES,Pf Dd2 growth
COc1ccc(-c2ccc(COc3ccc4c(cnn4CCC(=O)O)c3)cc2)c(Cl)c1,i
CCc1nc2c(c(-c3ccc(OC)cc3)n1)CCN(C(=O)c1ccccc1OC)CC2,-9.5%
COc1ccccc1C(=O)N1CCC2(COc3ccncc3[S+](=O)([O-])N2)C1 (stereo unspecified),16.5%
CC(C)NC(=O)CCC[C@@H]1[C@H]2CCCN3CCC[C@@H](CN1Cc1ccccc1)[C@@H]23,i
O=C(O)C1(Oc2ccccc2)CCN(c2cc(NCCO)ncn2)CC1,-17.9%
COC(=O)c1ccc(OCC2c3cc(OC)c(OC)cc3CCN2C(=O)c2ccc(OC)cc2)cc1 (stereo unspecified),7.08µM*
CCSc1oc(-c2ccco2)nc1S(=O)(=O)c1ccc(Br)cc1,-2.3%
CCNC(=O)Nc1ccc(C(C(=O)O)N2CCOCC2)cc1OC (stereo unspecified),0.1%
CN1CCN(C(=O)Cc2c[nH]c3ncc(-c4cccc(Cl)c4)cc23)CC1,i
COc1ccc(C(=O)N2CCN(C(=O)COc3ccc(C)cc3)CC2)cc1OC,23.9%
CCN1c2cc(C(=O)N3CCCC3)ccc2C(=O)N2CCCCCC21 (stereo unspecified),0.5%
CCOCCn1cnc(-c2ccccc2)c1-c1cccc(C#N)c1,i
COc1ccccc1CNC(=O)c1ccc(Cn2ccn3nc4c(c3c2=O)CCCC4)cc1,-2.0%
Nc1c(-c2nc(-c3ccccc3)no2)nnn1CC(=O)Nc1ccccc1,-2.4%
COc1cccc(NC(=O)Cn2c(-c3cccc(Cl)c3)nc(C)c(CCO)c2=O)c1,-24.1%
CNC(=O)CCn1ncc2cc(OCc3ccccc3-c3ccccc3COC)ccc21,3.98µM*
CC(=O)Nc1ccc(C2(C(=O)O)CCC2)cc1,9.5%
CN1CCC(OC2CCN(C(=O)c3ccc(Br)cc3)CC2)CC1,i
O=C(c1ccccc1)N1CCC2(CC1)C(=O)NCN2C(=O)Cc1ccccc1,-1.1%
COc1ccc(-c2nc(C(C)C)nc3c2CCN(C(=O)N(C)C)CC3)cc1,-22.8%
COc1ccc(C)cc1-c1cn(C)c(=O)n2cc(COc3ccccc3)nc12,i
COc1cc(C(=O)NCCc2csc(-c3ccc(Cl)cc3)n2)cc(OC)c1OC,i
CCN(CC)c1cc(C)c2cc(NC(=O)c3cccc(OC)c3)ccc2n1,i
CCCN1CCCC12Cc1ccccc1CN(C(=O)C(C)C)C2 (stereo unspecified),8.91µM*
OCC1CN(C2CCC2)CC12CCN(Cc1ccc[nH]1)CC2 (stereo unspecified),-9.8%
SMILES,Pf Dd2 growth
CCC(CC)c1cc([C@H]2CN3CC[C@H]2C[C@@H]3CNC2CCN(C)CC2)nc(-c2ccncc2)n1,1.41µM*
Cn1nc(-c2ccc3ccccc3c2)cc1[C@H]1CN2CC[C@H]1C[C@@H]2COC(=O)Nc1cccc(C(F)(F)F)c1,21.0%
COc1ccc(-c2nc(C(C)C)nc3c2CCN(C(=O)c2cccc(Cl)c2)CC3)cc1,5.62µM*
CCc1ccc(-c2nn(CC(=O)NCc3ccccc3)c3c2cnc2ccc(F)cc23)cc1,-1.0%
CC1(C)[C@H]2CC[C@@H](CNC(=O)c3ccccc3)[C@@H]1C2,-12.5%[44.1 µM]
O=C(C1CCc2ncc(-c3ccsc3)n2C1)N1CCC(Cc2ccccc2)CC1 (stereo unspecified),i
OC(Cn1ccnc1-c1cc(F)ccc1-n1cccn1)c1ccccc1 (stereo unspecified),-8.6%
Cc1ccc(C2Cn3nnc(C(=O)N4CCN(C(=O)c5cccc(Cl)c5)CC4)c3CO2)cc1 (stereo unspecified),-16.6%
CCOc1ccccc1C(=O)Nc1ccc2nc(N(CC)CC)cc(C)c2c1,-7.1%
O=C(Cn1nc(-c2ccco2)ccc1=O)NC1CCCc2c1[nH]c1ccccc21 (stereo unspecified),6.7%
O=C(Cc1c[nH]c2ncc(-c3cccnc3)cc12)Nc1ccc(C(F)(F)F)cc1,-24.8%[44.1 µM]
CCC(Cn1cnc(-c2ccccc2)c1-c1ccc(C#N)cc1)N1CCN(C)CC1 (stereo unspecified),8.91µM*
Cn1nc(C2CCCN2)c2c(C(=O)NCC(F)(F)F)cc(C3CC3)nc21 (stereo unspecified),-13.8%
COc1ccc(-c2cnc3[nH]cc(CC(=O)Nc4ccc(OC)nc4)c3c2)cc1,11.2µM*
